For part of these data: Results with a measured potency or affinity are listed apart. Activity calls are given as the source filed them.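 How the source made its calls, unless noted: active means calcium signal cut by more than 3 SD below the full-agonist control yet still positive, in both repeats and the earlier primary screen; inactive means the rest.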

In assay [1] the test system is TRPC4 beta (transient receptor potential cation channel C4), mouse. Nature of the assay: activators of mouse TRPC4 channel, confirmation, cell-based, Fluo4 calcium, HEK293 TRPC4beta/mu-opioid, duplicates, 10 µM (AID 2426;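 active means fluorescence ratio normalized to control raised more than 50% in primary screen plus both repeat runs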). The note with it: Fluo4 calcium fluorescence, at 10 µM; hits give high values.
The subject of assay [2] is transient receptor potential cation channel C4 beta (TRPC4), mouse. Put plainly: activators of mouse TRPC4 channel, confirmation, cell-based, second round, Fluo4, HEK293 TRPC4beta/mu-opioid, 1 µM (AID 2461;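 active means primary screen active and over 50% activation in each of two duplicate runs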). The conditions noted are these: Fluo4 calcium fluorescence, at 1 µM; hits give high values.
Assay [3] has as its system TRPC4 (transient receptor potential cation channel C4 beta), mouse. Nature of the assay: positive allosteric modulators of mouse TRPC4, confirmation, cell-based, second round, Fluo-4, HEK293 TRPC4beta/mu-opioid, 1 µM (AID 2554;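 active means primary screen hit whose fluorescence ratio, in both repeats, exceeds the weak agonist control mean by 3 SD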). The note with it: DAMGO EC20, Fluo-4 calcium flux, at 1 µM; hits give high values.
The test system of assay [4] is TRPC4 beta (transient receptor potential cation channel C4), mouse. Put plainly: positive allosteric modulators of mouse TRPC4, confirmation, cell-based, Fluo-4, HEK293 TRPC4beta/mu-opioid (AID 2555;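 active means primary screen hit whose calcium fluorescence ratio, in both repeats, exceeds the weak agonist control mean by 3 SD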). The note with it: DAMGO EC20, Fluo-4 calcium flux, at 10 µM; hits give high values.
For assay [5], the target named is Short transient receptor potential channel 4 (Mus musculus) (UniProt Q9QUQ5). Put plainly: inhibitors of mouse TRPC4 channel, confirmation, cell-based, Fluo4, HEK293 TRPC4beta/mu-opioid (AID 2636). The note with it: DAMGO, Fluo4 calcium flux, at 10 µM; hits give high values.
Chain of Short transient receptor potential channel 4 (Mus musculus) (Q9QUQ5 whole entry, looked up): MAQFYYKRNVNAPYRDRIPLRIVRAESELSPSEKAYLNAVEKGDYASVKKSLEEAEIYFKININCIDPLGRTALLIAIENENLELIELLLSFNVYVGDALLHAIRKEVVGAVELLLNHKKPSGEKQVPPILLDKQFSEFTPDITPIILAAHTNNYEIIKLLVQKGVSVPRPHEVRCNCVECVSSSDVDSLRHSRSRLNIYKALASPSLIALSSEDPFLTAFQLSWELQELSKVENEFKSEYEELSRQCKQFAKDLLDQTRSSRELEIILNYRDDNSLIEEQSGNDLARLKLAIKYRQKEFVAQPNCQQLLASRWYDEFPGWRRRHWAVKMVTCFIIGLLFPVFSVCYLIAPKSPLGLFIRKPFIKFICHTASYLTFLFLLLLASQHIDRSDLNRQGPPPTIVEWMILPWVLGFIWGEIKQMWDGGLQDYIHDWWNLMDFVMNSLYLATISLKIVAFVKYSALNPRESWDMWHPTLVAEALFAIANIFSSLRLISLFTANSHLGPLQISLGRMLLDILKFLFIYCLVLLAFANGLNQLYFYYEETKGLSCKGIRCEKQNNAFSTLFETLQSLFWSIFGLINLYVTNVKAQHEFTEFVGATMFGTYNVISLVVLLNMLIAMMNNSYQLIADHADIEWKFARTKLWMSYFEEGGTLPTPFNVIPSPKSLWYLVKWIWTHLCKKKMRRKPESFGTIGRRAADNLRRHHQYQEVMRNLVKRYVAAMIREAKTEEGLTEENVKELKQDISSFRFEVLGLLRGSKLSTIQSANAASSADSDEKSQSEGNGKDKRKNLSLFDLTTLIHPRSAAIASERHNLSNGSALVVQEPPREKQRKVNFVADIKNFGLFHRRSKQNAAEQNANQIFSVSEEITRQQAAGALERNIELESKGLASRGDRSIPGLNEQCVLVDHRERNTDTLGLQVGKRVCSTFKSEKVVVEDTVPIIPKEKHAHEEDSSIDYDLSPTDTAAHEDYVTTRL
Assay [6] has the same target. Nature of the assay: inhibitors of mouse TRPC4 channel, confirmation, cell-based, second round, Fluo4, HEK293 TRPC4beta/mu-opioid, 1 µM (AID 2637;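 active means calcium signal ratio cut to more than 3 SD under the fully stimulated control mean yet still positive, in both repeats and the primary screen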;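 on inhibition: percent of integrated ratio relative to wells lacking test compound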). The conditions noted are these: Fluo4 calcium flux, DAMGO, at 1 µM; hits give high values.
Assay [7] has the same target. Put plainly: mouse TRPC4 channel activators, dose response, cell-based, HEK293 TRPC4/mu-opioid, Fluo-4 calcium (AID 434937;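 active means primary screen activator hit with a dose response curve and TRPC4 channel activation at any tested dose; inactive means no activation, no dose response, or not a primary hit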).
Assay [8] has the same target. Put plainly: TRPC4 positive allosteric modulators, dose response, cell-based, HEK293 TRPC4/mu-opioid, Fluo-4 calcium, EC20 DAMGO (AID 434941;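 active means earlier screen potentiator hit that boosts the TRPC4 ion channel at some dose, with a dose response; inactive means no potentiation, no dose response, or not a prior hit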;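 further: calcium entry triggered by an EC20 dose of DAMGO at the co-expressed mu-opioid receptor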).
Assay [9] deals with Short transient receptor potential channel 6 (Mus musculus) (UniProt Q61143). Nature of the assay: inhibition of mouse TRPC6 channel, confirmation, selectivity assay for TRPC4 inhibitor project, cell-based, HEK293, membrane potential dye, duplicate (AID 434948;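 active means active in primary screen and both duplicates, each dropping signal beyond three positive-control SD with fluorescence still positive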). The note with it: HEK293 TRPC6, membrane potential dye fluorescence, at 10 µM, stimulated with maximal-effect acetylcholine; hits give high values.
Chain of Short transient receptor potential channel 6 (Mus musculus) (Q61143 whole entry, looked up): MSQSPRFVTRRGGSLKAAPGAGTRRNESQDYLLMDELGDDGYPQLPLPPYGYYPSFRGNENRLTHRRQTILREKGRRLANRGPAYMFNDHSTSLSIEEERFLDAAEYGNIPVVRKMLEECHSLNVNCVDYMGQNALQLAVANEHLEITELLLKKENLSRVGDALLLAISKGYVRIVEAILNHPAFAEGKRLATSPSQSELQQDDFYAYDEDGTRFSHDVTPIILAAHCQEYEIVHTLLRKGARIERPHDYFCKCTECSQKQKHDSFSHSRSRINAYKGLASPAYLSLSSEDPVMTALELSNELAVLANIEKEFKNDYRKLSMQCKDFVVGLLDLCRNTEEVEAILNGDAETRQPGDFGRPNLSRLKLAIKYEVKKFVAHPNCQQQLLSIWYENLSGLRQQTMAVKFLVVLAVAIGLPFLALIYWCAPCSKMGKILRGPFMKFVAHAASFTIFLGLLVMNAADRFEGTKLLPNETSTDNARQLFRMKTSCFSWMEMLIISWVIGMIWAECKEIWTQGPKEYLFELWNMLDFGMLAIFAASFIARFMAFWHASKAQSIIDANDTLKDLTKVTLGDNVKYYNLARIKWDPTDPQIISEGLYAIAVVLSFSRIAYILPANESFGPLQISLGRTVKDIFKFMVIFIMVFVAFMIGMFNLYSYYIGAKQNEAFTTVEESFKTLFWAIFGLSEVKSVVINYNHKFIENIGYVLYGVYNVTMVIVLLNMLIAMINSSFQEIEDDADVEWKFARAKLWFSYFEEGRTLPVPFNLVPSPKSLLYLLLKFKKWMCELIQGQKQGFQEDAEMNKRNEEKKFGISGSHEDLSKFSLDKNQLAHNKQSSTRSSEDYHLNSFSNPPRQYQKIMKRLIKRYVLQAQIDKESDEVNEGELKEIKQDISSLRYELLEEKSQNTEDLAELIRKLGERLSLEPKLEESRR

Assay [10] shares this target. Nature of the assay: activation of mouse TRPC6 channel, confirmation, selectivity assay for TRPC4 activator project, cell-based, HEK293, membrane potential dye, duplicate (AID 434950;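 active means membrane potential signal rise above negative control mean plus 3 SD in both duplicates, also active in the earlier TRPC4 screen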). The conditions noted are these: HEK293 TRPC6, membrane potential fluorescence, at 10 µM; hits give high values.
Assay [11] has the same target. Put plainly: TRPC6 potentiation by TRPC4 potentiator hits, confirmation, selectivity assay for TRPC4 potentiator project, HEK293 cells, membrane potential dye, duplicate (AID 434952;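 active means compound raising the membrane signal above positive-control mean plus 3 SD in both repeats, and a primary screen hit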). The note with it: HEK293 TRPC6, membrane potential dye fluorescence, at 10 µM, maximal acetylcholine added after compound; hits give high values.
Assay [12] addresses Short transient receptor potential channel 4 (Mus musculus) (UniProt Q9QUQ5). Put plainly: calcium flux activators in TRPC4/5HT1a cells, counter-screen for TRPC4 activator project, cell-based, second counter screen, HEK293 TRPC4/5HT1a, Fluo-4 (AID 434977;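 active means calcium signal rise above buffer-control mean plus 5 SD in both duplicates, and also a hit in the primary screen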). The conditions noted are these: Fluo-4 calcium flux, at 10 µM; hits give high values.
Assay [13] can be described thus: calcium flux inhibitors in TRPC4/5HT1a cells, confirmation, counter-screen for TRPC4 inhibitor project, cell-based, second counter screen, HEK293 TRPC4/5HT1a, Fluo-4 (AID 434978;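 active means primary screen active whose calcium signal fell more than 3 SD beyond the full-serotonin control mean in both duplicate plates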;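 on outcome: serotonin given first at submaximal then at maximal dose after compound preincubation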). The note with it: Fluo-4 calcium flux, at 10 µM, serotonin added to trigger calcium flux; hits give high values.
For assay [14], the system named is TRPC4 (mouse), co-expressed with 5HT1a in HEK293. Nature of the assay: calcium flux potentiators in TRPC4/5HT1a cells, confirmation, counter-screen for TRPC4 potentiator project, cell-based, second counter screen, HEK293 TRPC4/5HT1a, Fluo-4 (AID 434979;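 active means signal rise over 3 SD above mean of control wells given weak agonist, in both repeats and first screen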). The note with it: Fluo-4 calcium flux, at 10 µM, serotonin added at its EC20 dose; hits give high values.
Assay [15] can be described thus: calcium flux activation in mu-opioid HEK293 cells, confirmation, counter-screen for TRPC4 activator project, cell-based, HEK293 mu-opioid receptor line (AID 449723;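 active means hit in primary screen, with calcium signal over 5 SD above buffer well mean in both duplicates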;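 further: counter screen cells carry the mu-opioid receptor alone and lack TRPC4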). The conditions noted are these: Fluo-4 calcium fluorescence, at 10 µM; hits give high values.
A short description of assay [16]: calcium flux enhancement in mu-opioid HEK293 cells, confirmation, counter-screen for TRPC4 allosteric potentiator project, cell-based, HEK293 mu-opioid receptor line (AID 449724;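 active means calcium signal rise more than 3 SD above the low-dose agonist control mean, in both duplicate plates and the primary screen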;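 further: HEK293 cells carrying mu-opioid receptor only with no TRPC4 channel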). The conditions noted are these: Fluo-4 calcium flux, at 10 µM, compound added before EC20 DAMGO stimulus; hits give high values.

Consider `Cc1oc(-c2ccoc2)nc1CN(Cc1ccccc1)CC1CC1`, for which the result in [1], in assay [2], in assay [3], in assay [4], in [6] and in assay [7] was inactive. In addition, the outcome in assay [8], in assay [9], in assay [10], in assay [11], in assay [12] and in [13] was inactive. The result in [14], in assay [15] and in assay [16] was inactive. Also, the inhibition in assay [5] is 95% (active).

On to `O/N=C/c1ccccc1Oc1ccc(Cl)cc1`, for which the outcome in [1], in assay [2], in assay [3], in [4], in [6] and in assay [7] was inactive. Besides, the result in assay [8], in assay [9], in [10], in assay [11], in assay [12] and in [14] was inactive. The outcome in assay [15] and in assay [16] was inactive. Moreover, the inhibition was 98% (active) in assay [5] and 7.58% (active) in assay [13].

Take `O=C(COC(=O)Cn1cnc2ccccc2c1=O)Nc1ccccc1Sc1ccc(Cl)cc1`: the result in [1], in assay [2], in assay [3], in assay [4], in assay [7] and in assay [8] was inactive. The outcome in assay [9], in assay [10], in [11], in assay [12], in assay [14] and in assay [15] was inactive. For the same compound, the outcome in assay [16] was inactive. The inhibition was 62% (active) in assay [5], 43% (active) in assay [6] and 26.1% (active) in assay [13].

Regarding `C=CCNc1nc(N2CCCC2)nc2ccccc12`, the outcome in [1], in assay [2], in assay [3], in assay [4], in assay [7] and in assay [8] was inactive. Moreover, the compound was called inactive in assay [10], in assay [11], in assay [12], in assay [14], in assay [15] and in assay [16]. In addition, the inhibition in [5] is 98% (active); in [6], 74% (active); in assay [9], 37.5% (active); in assay [13] it was 19.9% (active).

For `COc1ccc(OC)c(Nc2cc(-c3ccccc3)nc(N)n2)c1`, the result in assay [1], in assay [2], in [3], in assay [4], in assay [7] and in [8] was inactive. Also, the compound was called inactive in assay [10], in assay [11], in [12], in [14], in assay [15] and in assay [16]. The inhibition in assay [5] was 100% (active); in assay [6], 49% (active); in assay [9], 55.5% (active); in [13], 37.9% (active).

Take `COc1ccc(/C=C/C(=O)Oc2cc(O)cc(O)c2)cc1`: the outcome in assay [1], in assay [2], in [3], in assay [4], in assay [6] and in [7] was inactive. Further, the outcome in assay [8], in [9], in [10], in [11], in assay [12] and in assay [14] was inactive. In addition, the outcome in [15] and in [16] was inactive. For the same compound, the inhibition is 96% (active) in assay [5] and 27.4% (active) in assay [13].

As to `O=C(c1ccc2c(c1)OCO2)C1CCCN(Cc2cc(F)ccc2-n2cccn2)C1` (stereo not given), the result in assay [1], in assay [2], in assay [3], in assay [4], in [6] and in assay [7] was inactive. Moreover, the outcome in assay [8], in assay [9], in [10], in [11], in [12] and in [14] was inactive. Besides, the result in assay [15] and in [16] was inactive. In addition, the figures for the inhibition in assay [5] and in assay [13] were 87% (active) and 32.9% (active), respectively.

Consider `Cn1c(=O)c2c(nc(SCc3cccnc3)n2Cc2ccc(F)cc2)n(C)c1=O`, for which the result in [1], in assay [2], in assay [3], in [4], in assay [6] and in assay [7] was inactive. In addition, the result in [8], in [9], in assay [10], in assay [11], in assay [12] and in [14] was inactive. Also, the result in assay [15] and in [16] was inactive. Moreover, the inhibition in [5] is 79% (active); in [13], 22.8% (active).

For the compound `Cn1c(NCc2ccccc2O)nc2ccccc21`, the outcome in [1], in [2], in assay [3], in assay [4], in assay [6] and in assay [7] was inactive. The outcome in [8], in [9], in assay [10], in [11], in assay [12] and in [13] was inactive. For the same compound, the outcome in assay [14], in assay [15] and in assay [16] was inactive. In assay [5], the inhibition was 62% (active).

Take `COc1ccc(OC)c(Nc2cc(C)nc3ccc(C)cc23)c1`: the outcome in assay [1], in assay [2], in [3], in assay [4], in assay [6] and in [7] was inactive. The result in assay [8], in assay [10], in assay [11], in [12], in assay [13] and in [14] was inactive. Moreover, the result in assay [15] and in [16] was inactive. Further, the inhibition in assay [5] is 38% (active); in assay [9] it was 41% (active).

As to `CCCCN=C(Nc1ccc(Cl)cc1)c1cccnc1`, the outcome in [1], in assay [2], in assay [3], in assay [4], in [7] and in assay [8] was inactive. Also, the call in [9], in assay [10], in assay [11], in assay [12], in [13] and in [14] was inactive. Besides, the outcome in [15] and in [16] was inactive. Also, the inhibition was 82% (active) in assay [5] and 54% (active) in assay [6].

In the case of `Cc1ccc(N(CC(=O)NC2CCCC2)C(=O)CNC(=O)c2cccs2)cc1F`, the result in assay [1], in assay [2], in assay [3], in assay [4], in assay [6] and in assay [7] was inactive. Also, the outcome in [8], in [9], in assay [10], in assay [11], in assay [12] and in assay [13] was inactive. The result in assay [14], in [15] and in [16] was inactive. The inhibition in [5] is 70% (active).

Take `C=CCN1CCN(C(c2cccc(OC)c2OC)c2nnnn2CCC(C)C)CC1` (stereo not given): the outcome in assay [1], in assay [2], in assay [3], in assay [4], in [6] and in [7] was inactive. In addition, the result in [8], in assay [9], in assay [10], in assay [11], in [12] and in [13] was inactive. Also, the outcome in assay [14], in assay [15] and in assay [16] was inactive. Besides, the inhibition in assay [5] was 51% (active).

For `CC1CCN(C(C)C(=O)Nc2ccccc2-c2ccccc2)CC1` (stereo not given), the outcome in assay [1], in assay [2], in assay [3], in assay [4], in assay [7] and in assay [8] was inactive. Besides, the compound was called inactive in assay [9], in [10], in [11], in assay [12], in assay [14] and in assay [15]. In assay [16], the outcome was inactive. Further, the inhibition in assay [5] was 82% (active); in [6] it was 36% (active); in [13], 33.1% (active).

In the case of `CCCCCCCNC(=O)COc1ccc2c(c1)C(=O)CC(C)(C)O2`, the outcome in [1], in assay [2], in assay [3], in [4], in assay [7] and in [8] was inactive. Besides, the result in assay [9], in assay [10], in assay [11], in assay [12], in assay [14] and in [15] was inactive. Further, in assay [16], the result was inactive. The inhibition in assay [5] was 81% (active); in assay [6], 46% (active); in assay [13] it was 24.7% (active).

These data come from PubChem BioAssay.
